Experimental findings from PubChem BioAssay AID2732 (Emory University Molecular Libraries Screening Center, 2010) are described below.

The term inhibition denotes the drop in the measured response relative to a control, in per cent.

Screen size: about 220,000 compounds; about 8,200 (3.7%) were called active.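 Rule for the calls: active = compounds that reduced the stress-induced luciferase reporter signal by more than about 70% of percent inhibition (limit read from the data); inactive = the rest.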 The sample as a whole holds a higher share of actives than the screen did.

This assay in a line: inhibitors of CHOP promoter induction, primary screen, cell-based, unfolded protein response, luciferase reporter (AID 2732).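 Note: 0% = tunicamycin plus vehicle and 100% = wells without tunicamycin.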 To be noted: CHO-K1 CHOP-promoter luciferase, tunicamycin-induced, 15-18 h; at 10 µM; stronger effect = higher value. Background: In a reporter assay the amount or activity of a reporter protein is the signal.
As to `CCC(=O)Nc1ccc2nc(C)n(Cc3ccccc3Cl)c(=O)c2c1`, the inhibition was -4.28% (inactive). Consider `C/C(=N/NC(=O)c1ccc(NC(=O)c2ccc(F)cc2)cc1)c1ccccc1`, for which the inhibition was 52% (inactive). As for `COc1ccc(S(=O)(=O)N2CCCC2)c(C)c1C`, the figure is 31.7% (inactive). As for `COC(=O)N(NC(=O)C(O)(C(C)C)C(C)C)c1ccccc1`, the inhibition is 16% (inactive).

On to `CC1(C)CCCC2=C1CC1C(=O)N(c3ccccc3)C(=O)C1C2` (stereo not drawn), for which the inhibition is 12% (inactive).

As to `COc1cc(/C=N/O)ccc1OCc1ccc([N+](=O)[O-])cc1`, the inhibition is 2.17% (inactive). With `COc1ccc(/C=C2\SC(=N)N(c3ccc(F)cc3)C2=O)cc1` the figure was 38.3% (inactive); with `COC(=O)c1c(C(=O)OC)c2n(c1C)CCS2`, 14.2% (inactive). With `COc1ccc(CCNC(=O)C2CC3Cn4c(nc5cc(C)c(C)cc54)C3N2C)cc1` (stereo not drawn) the figure was -11.2% (inactive); with `Cc1c(-c2ccccc2)n[nH]c1C(=O)N=Nc1c(O)[nH]c2ccccc12`, 106% (active); with `CC(NC(=O)C(=O)Nc1nccs1)c1ccccc1` (stereo not drawn), 24.1% (inactive). As for `Cc1ccc(-c2c[n+](=O)c3c(n2[O-])CCC3)cc1`, the inhibition was 17.5% (inactive). With `CC(C)Nc1ncnc2c1nnn2Cc1ccccc1` the figure was 21.7% (inactive); with `COc1ccccc1N(CC(=O)Nc1ccc(C(F)(F)F)cc1)S(C)(=O)=O`, 12.5% (inactive); with `COc1cccc(NC(=O)c2ccc(S(=O)(=O)N(C)C)cc2)c1`, -15.2% (inactive). As to `CNC(=O)C(NC(=O)c1ccccc1)=C(C)C`, the inhibition was 1.37% (inactive).

Take `O=C(CSc1nc(-c2ccco2)cc(C(F)(F)F)n1)NCc1cccs1`: the inhibition is 30.9% (inactive). As for `COc1ccc(C(=O)Nc2ccccc2C(=O)N/N=C/c2ccccc2OC)cc1`, the inhibition is -12.8% (inactive).

On to `CCN(c1ccccc1)S(=O)(=O)c1ccc(C(=O)Nc2nccs2)cc1`, for which the inhibition was 31.6% (inactive). With `CCOc1ccccc1C1CC(c2cccc(NS(C)(=O)=O)c2)=NN1C(=O)c1ccccc1` (stereo not drawn) the figure was -2.91% (inactive). For the compound `CCOC(=O)C1=C(c2ccc(OC)cc2)C(=O)c2ccccc2C1=O`, the inhibition is 102% (active). As for `O=C(NNS(=O)(=O)c1ccccc1)c1cnn(-c2ccc(Cl)cc2)c1C(F)(F)F`, the figure is -3.7% (inactive).

In the case of `C=CCN1CC(C)/C(=N\O)CC1C` (stereo not drawn), the inhibition is -23.6% (inactive). For `CC(=O)Nc1ccc(C(=O)CSc2nc3ccc(C)cc3[nH]2)cc1`, the inhibition was 37.2% (inactive). For `COCc1cc(=O)[nH]c(SC)n1`, the inhibition was -4.77% (inactive).

Regarding `COc1ccc2nc(NC(=O)c3ccc(Br)s3)sc2c1`, the inhibition is 95.9% (active). With `Cc1cc(SCC(=O)c2ccccc2)nc(SCC(=O)c2ccccc2)n1`, the inhibition is 15.9% (inactive).

With `Cc1nc(COc2cccc(Cl)c2)sc1C(=O)/C=C/N(C)C`, the inhibition was -1.3% (inactive). With `Cc1ccc(-c2nc(CS(=O)CC(=O)N3CCN(c4ncccn4)CC3)c(C)o2)cc1` (stereo not drawn) the figure was 44.5% (inactive); with `O=C(Nc1nccs1)C1CCN(S(=O)(=O)c2ccc(Cl)c(C(F)(F)F)c2)CC1`, 70.1% (active). With `O=C(NNc1ncnc2c1cnn2-c1ccccc1)c1ccco1` the figure was 2.45% (inactive); with `Cn1c(SCC(=O)Nc2ccc(Br)cc2F)nnc1-c1ccco1`, 24.1% (inactive).

For the compound `CSC1=NCCN1C(=O)Cc1cccc2ccccc12`, the inhibition was 13.7% (inactive).

As for `O=C(CCc1ccccc1)NNc1ccc(F)cc1`, the inhibition is 4.92% (inactive). As for `CC1CC2=C(CC1/C=N/NC(N)=S)C(C)(C)CCC2` (stereo not drawn), the figure is 89.8% (active). In the case of `Cn1c(CSCC(=O)Nc2ccccc2)nnc1SCc1ccccc1`, the inhibition is -6.7% (inactive). Take `S=c1[nH]nc(-c2ccncc2)n1/N=C/c1ccccc1Cl`: the inhibition is 9.19% (inactive).

`Cc1ccccc1NC(=O)C(C)c1ccc(-c2ccccc2)c(F)c1` (stereo not drawn): the inhibition is 70.4% (active).

In the case of `CCOC(=O)c1cnc(COc2ccccc2Cl)[nH]c1=O`, the inhibition was -0.7% (inactive).

With `O=C(c1ccc(Cl)cc1)N1N=C(c2ccccn2)CC1(O)C(F)(F)F` (stereo not drawn), the inhibition was 6.12% (inactive).

Regarding `O=C(Cn1cnc2cc([N+](=O)[O-])ccc2c1=O)NC(=O)NCc1ccccc1`, the inhibition is -6.05% (inactive). On to `Cc1ccc(O)c(NC(=O)COc2cc(C)ccc2C)c1`, for which the inhibition is 5.05% (inactive). As for `C=C(C)Cn1c(C)cc(C)c(S(=O)(=O)c2ccccc2C)c1=O`, the figure is 72.7% (active); as for `CCOC(=O)C1=C(C)NC(=O)NC1c1ccccc1` (stereo not drawn), 5.41% (inactive). Turning to `CC(=O)Nc1nonc1-c1nc2ccccc2n1Cc1ccccn1`, the inhibition is 33.7% (inactive). As for `CCOC(=O)CN(C(=O)COc1nc(-c2ccccc2)cc(C)c1C#N)c1ccc(F)cc1`, the figure is 5.71% (inactive); as for `COc1ccc(Nc2nc(Cl)nc(NCc3ccco3)n2)cc1`, 85% (active). As for `CCC(C(=O)OCC(=O)Nc1c(Cl)cc(Cl)cc1Cl)c1ccccc1` (stereo not drawn), the figure is 48.2% (inactive); as for `COc1ccccc1-n1c(SCC(=O)O)nc2sc3c(c2c1=O)CCC3`, 8.81% (inactive). As for `O=C(Nc1ccc(C(=O)O)cc1)/C(=C/c1ccc([N+](=O)[O-])cc1)NC(=O)c1ccccc1`, the figure is -5.43% (inactive); as for `Cc1nc(C(=O)N2CCCC(C(=O)c3ccc(Cl)cc3)C2)cs1` (stereo not drawn), -9.72% (inactive); as for `CC1=NN(C(=O)Cc2ccc(C)cc2)C(O)(c2cccnc2)C1` (stereo not drawn), 73.8% (active). Take `CCOC(=O)c1[nH]cnc1C(=O)Nc1ccccc1C`: the inhibition was -6.79% (inactive). As for `N#Cc1ccc(C(=O)Nc2nc(-c3cccs3)c(C(=O)C(F)(F)F)s2)cc1`, the figure is 74.7% (active).

In the case of `O=C(c1[nH]ncc1-c1ccc(Cl)cc1)C1CO1` (stereo not drawn), the inhibition is -97.8% (inactive). With `CC(C)c1c(O)nc(SCCOc2ccc(Cl)cc2)[nH]c1=O` the figure was 4.19% (inactive).

As to `O=C(CNS(=O)(=O)c1cccc(C(F)(F)F)c1)Nc1ccccc1F`, the inhibition was -2.12% (inactive).

As for `O=[N+]([O-])c1ccccc1NCc1ccccc1Cl`, the inhibition was 34.1% (inactive). In the case of `Cc1cccc(Cn2c(SCCO)nc3c2c(=O)n(C)c(=O)n3C)c1`, the inhibition is 16.8% (inactive).

As to `O=C(Nc1ccccc1Cl)c1ccc2nsnc2c1`, the inhibition is -20.7% (inactive). As for `COc1ccccc1-c1c(C#N)c(N)nc2c1CCC2`, the figure is -1.63% (inactive); as for `Cc1ccc(-c2csc(NC(=O)c3cccs3)n2)cc1`, 78.4% (active); as for `C/C(=N\NC(=S)Nc1ccc(C)cc1)c1cc2ccccc2o1`, -20.3% (inactive).
